Experimental data published in PubChem BioAssay.
The source made the active and inactive calls. Unless noted, the rule behind the calls is not given here.

Tests used:
[1] = compounds binding Alexa647 anti-His antibody – biochemical, small-molecule microarray, 635 nm fluorescence, artefact control for SMM control protein annotation, primary screen (AID 1128); conditions: higher = more signal;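 note: score merges feature fluorescence with signal-to-noise for each printed compound spot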
[2] = tested on: Human papillomavirus type 1a E7 protein (residues 1-88); test: HPV1a E7 small-molecule binders, primary screen, biochemical, small-molecule microarray, residues 1-88, 635 nm (AID 1129); conditions: small-molecule microarray binding, fluorescence 635 nm; higher = more signal
[3] = biological target: Focal adhesion kinase 1 (Homo sapiens) (UniProt Q05397); test: PTK2 protein binding on printed compound slides – biochemical, small-molecule microarray, 635/667 nm fluorescence, BSA, DTT, primary screen (AID 1130); conditions: 635 nm fluorescence, higher = more signal;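 note: composite of spot emission at 667 nm and signal to noise over triplicate slides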
[4] = tested on: Fibrinogen (Alexa647-labelled); test: Alexa647-fibrinogen binding to printed small molecules – biochemical, small-molecule microarray, 635/667 nm fluorescence, artefact control for SMM control-protein annotation, profiling panel (AID 1131); conditions: fibrinogen-A647 binding fluorescence, higher = more signal;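 note: z-score merges 667 nm fluorescence with per-spot signal-to-noise over triplicate slides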
[5] = biological target: Follistatin (Homo sapiens) (UniProt P19883); test: FST protein binding to printed compounds – biochemical, small-molecule microarray, 635/667 nm fluorescence, primary screen (AID 1132); conditions: 635 nm fluorescence, higher = more signal
[6] = biological target: Fibroblast growth factor 2 (Homo sapiens) (UniProt P09038); test: basic fibroblast growth factor binding to printed compounds – biochemical, small-molecule microarray, 635/667 nm fluorescence, primary screen (AID 1133); conditions: FGF2, fluorescence 635/667, higher = more signal
[7] = JC-1 mitochondrial potential readout, lung cancer cells – cell-based, A549, JC-1 fluorescence, basal, 24 h, 100 nL, profiling panel (AID 1138); conditions: higher = more signal;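 note: A549 lung adenocarcinoma cells under basal conditions with no added stimulus; test concentration not given here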
Lefty1 = Lefty1 protein binding to printed compounds – biochemical, small-molecule microarray, 635/667 nm fluorescence, primary screen (AID 1139); conditions: fluorescence 635/667, higher = more signal
[8] = tested on: wheat germ agglutinin (Triticum aestivum), Alexa647-labelled; test: Alexa647-WGA lectin binding to printed small molecules – biochemical, small-molecule microarray, 635/667 nm fluorescence, artefact control for SMM control-protein annotation, profiling panel (AID 1140); conditions: WGA-A647 binding, 635 nm fluorescence, higher = more signal;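 note: score merges 667 nm feature emission with signal to noise over triplicate slides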
[9] = biological target: Luciferin 4-monooxygenase (Photinus pyralis) (UniProt P08659); test: inhibition of purified Photinus pyralis luciferase – biochemical, luminescence, purified enzyme, 2006 set, primary screen (AID 1141); conditions: purified firefly luciferase, SteadyGlo luminescence, 30 min; higher = more signal, called active from +8 up or from −8 down;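 note: cell-free assay with purified firefly luciferase at 100 ng per well in PBS; test concentration not given here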
[10] = tested on: Wnt5a (protein binding on small-molecule microarray); test: small molecules binding Wnt5a protein – biophysical, small-molecule microarray, 635/667 nm fluorescence, primary screen (AID 1142); conditions: 635 nm fluorescence, higher = more signal;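 note: fluorescence read at 667 nm with signal to noise per printed feature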
[11] = ATP-based viability of Huh7 replicon cells – cell-based, CellTiter-Glo luminescence, basal, 48 h, cytotoxicity control for HCV replication inhibitor project, primary screen (AID 1143); conditions: higher = more signal, called active from +8 up or from −8 down;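 note: Huh7 hepatoma cells carrying a hepatitis C replication reporter with no stimulus; test concentration not given here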
[12] = Pseudomonas biofilm growth suppression – PAO1 strain, BacTiter-Glo luminescence, LB-PBS, primary screen (AID 1144); conditions: P. aeruginosa PAO1 biofilm, 12 h, higher = more signal
[13] = basal CRE-LacZ reporter activity in PC12 – cell-based, unstimulated, primary screen (AID 1145); conditions: no forskolin, luminescence, 4.5 h, higher = more signal, called active from +8 up or from −8 down
[14] = forskolin-driven CRE-LacZ activity in PC12 – cell-based, CRE-LacZ reporter, forskolin-stimulated, primary screen (AID 1146); conditions: luminescence, 4.5 h, higher = more signal, called active from +8 up or from −8 down;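 note: PC12 cells with 6xCRE LacZ reporter stimulated by forskolin 10 µM; beta-galactosidase reporter signal reflecting CREB driven transcription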
[15] = biological target: Streptavidin (Streptomyces avidinii) (UniProt P22629); test: compounds binding control protein streptavidin – biophysical, small-molecule microarray, 635/667 nm fluorescence, artefact control for SMM compound annotation, primary screen (AID 1147); conditions: higher = more signal;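 note: signal reflects streptavidin binding to arrayed compounds as a control protein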
[16] = probe aInhba binding on compound microarray – biochemical, small-molecule microarray, 635/667 nm fluorescence, primary screen (AID 1148); conditions: higher = more signal;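 note: score merges 667nm spot fluorescence with signal-to-noise for antibody binding to printed compounds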
Torsin-1A (Homo sapiens) [17] = biological target: Torsin-1A (Homo sapiens) (UniProt O14656); test: TOR1A wild-type binding on microarray – cell lysate, small-molecule microarray, lysate, 635/667 nm, primary screen (AID 1149); conditions: COS7 hTOR1A-WT lysate, 635 nm fluorescence, higher = more signal
Torsin-1A (Homo sapiens) [18] = biological target: Torsin-1A (Homo sapiens) (UniProt O14656); test: torsin A mutant lysate binding on microarrays – cell lysate, small-molecule microarray, COS7 lysate, 635/667 nm fluorescence, primary screen (AID 1150); conditions: COS7 hTOR1A mutant lysate, 635 nm fluorescence, higher = more signal;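 note: score pools 667 nm emission and signal to noise measuring lysate protein binding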
[19] = tested on: Sonic hedgehog protein (Shh); test: Sonic hedgehog microarray binding compounds – biochemical, small-molecule microarray, 635/667 nm fluorescence, primary screen (AID 1151); conditions: 635 nm fluorescence, higher = more signal;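 note: Shh protein binding to compounds spotted on small-molecule microarray slides; score combines spot fluorescence intensity with signal-to-noise across triplicate slides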

Torsin-1A (Homo sapiens), sequence (O14656 whole entry, looked up): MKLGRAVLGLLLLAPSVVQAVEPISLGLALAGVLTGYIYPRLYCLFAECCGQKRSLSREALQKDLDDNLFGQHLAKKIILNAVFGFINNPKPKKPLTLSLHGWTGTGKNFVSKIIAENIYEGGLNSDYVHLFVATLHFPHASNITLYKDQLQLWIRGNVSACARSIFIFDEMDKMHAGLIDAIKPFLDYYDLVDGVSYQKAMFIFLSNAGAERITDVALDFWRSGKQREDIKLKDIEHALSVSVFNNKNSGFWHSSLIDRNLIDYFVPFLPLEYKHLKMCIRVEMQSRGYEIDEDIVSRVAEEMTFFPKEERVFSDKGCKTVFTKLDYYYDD
Luciferin 4-monooxygenase (Photinus pyralis), sequence (P08659 whole entry, looked up): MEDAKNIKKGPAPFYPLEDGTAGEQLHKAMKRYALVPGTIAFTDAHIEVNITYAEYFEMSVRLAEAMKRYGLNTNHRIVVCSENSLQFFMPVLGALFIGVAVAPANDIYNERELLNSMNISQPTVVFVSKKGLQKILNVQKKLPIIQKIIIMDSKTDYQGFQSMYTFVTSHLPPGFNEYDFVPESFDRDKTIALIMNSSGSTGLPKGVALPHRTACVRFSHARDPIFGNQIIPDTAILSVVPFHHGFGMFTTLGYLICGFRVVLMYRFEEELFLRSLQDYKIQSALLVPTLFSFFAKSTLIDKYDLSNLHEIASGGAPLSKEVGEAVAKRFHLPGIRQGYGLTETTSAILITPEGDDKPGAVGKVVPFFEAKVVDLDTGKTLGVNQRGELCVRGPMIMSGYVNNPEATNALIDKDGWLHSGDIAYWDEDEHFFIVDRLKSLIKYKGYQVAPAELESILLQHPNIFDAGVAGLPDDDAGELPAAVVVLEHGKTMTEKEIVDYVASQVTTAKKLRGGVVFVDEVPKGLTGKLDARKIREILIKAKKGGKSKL
Focal adhesion kinase 1 (Homo sapiens), sequence (Q05397 whole entry, looked up): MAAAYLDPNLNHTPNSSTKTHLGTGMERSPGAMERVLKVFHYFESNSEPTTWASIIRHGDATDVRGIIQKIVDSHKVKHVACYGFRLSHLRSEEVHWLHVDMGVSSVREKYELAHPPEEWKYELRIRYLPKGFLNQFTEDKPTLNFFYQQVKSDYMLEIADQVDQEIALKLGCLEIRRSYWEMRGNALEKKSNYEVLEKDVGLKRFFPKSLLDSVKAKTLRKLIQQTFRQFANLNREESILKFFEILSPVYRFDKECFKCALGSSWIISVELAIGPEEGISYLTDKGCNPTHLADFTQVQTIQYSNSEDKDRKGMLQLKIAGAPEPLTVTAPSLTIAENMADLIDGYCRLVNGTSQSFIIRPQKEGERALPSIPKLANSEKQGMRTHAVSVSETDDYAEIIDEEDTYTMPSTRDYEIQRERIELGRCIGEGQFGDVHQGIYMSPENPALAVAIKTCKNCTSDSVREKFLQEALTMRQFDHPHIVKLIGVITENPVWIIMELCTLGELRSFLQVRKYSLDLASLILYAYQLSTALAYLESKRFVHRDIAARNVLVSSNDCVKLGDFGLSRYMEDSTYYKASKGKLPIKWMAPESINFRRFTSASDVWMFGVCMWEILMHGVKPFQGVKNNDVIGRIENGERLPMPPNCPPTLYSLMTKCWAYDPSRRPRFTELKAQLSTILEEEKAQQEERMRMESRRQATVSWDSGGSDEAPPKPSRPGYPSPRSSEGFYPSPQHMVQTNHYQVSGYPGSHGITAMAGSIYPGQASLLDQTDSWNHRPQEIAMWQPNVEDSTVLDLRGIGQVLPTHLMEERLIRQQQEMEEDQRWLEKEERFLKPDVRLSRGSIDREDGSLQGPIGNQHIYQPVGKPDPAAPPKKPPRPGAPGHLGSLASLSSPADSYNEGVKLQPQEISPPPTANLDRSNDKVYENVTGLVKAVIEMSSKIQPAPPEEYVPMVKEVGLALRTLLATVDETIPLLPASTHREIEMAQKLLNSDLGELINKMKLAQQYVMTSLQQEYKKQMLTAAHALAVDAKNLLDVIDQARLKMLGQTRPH
Streptavidin (Streptomyces avidinii), sequence (P22629 whole entry, looked up): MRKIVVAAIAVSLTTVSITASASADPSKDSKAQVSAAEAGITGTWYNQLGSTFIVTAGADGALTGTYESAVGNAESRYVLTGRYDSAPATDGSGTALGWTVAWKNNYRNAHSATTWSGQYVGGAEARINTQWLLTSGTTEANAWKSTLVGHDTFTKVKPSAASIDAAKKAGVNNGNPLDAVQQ
Fibroblast growth factor 2 (Homo sapiens), sequence (P09038 whole entry, looked up): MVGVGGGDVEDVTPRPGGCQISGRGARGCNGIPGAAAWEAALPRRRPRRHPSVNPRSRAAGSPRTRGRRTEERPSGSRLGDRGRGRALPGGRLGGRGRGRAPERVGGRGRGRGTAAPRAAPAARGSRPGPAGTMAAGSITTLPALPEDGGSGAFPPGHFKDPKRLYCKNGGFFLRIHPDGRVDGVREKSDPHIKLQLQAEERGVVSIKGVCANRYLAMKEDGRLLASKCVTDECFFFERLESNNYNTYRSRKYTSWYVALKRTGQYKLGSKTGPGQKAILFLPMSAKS
Follistatin (Homo sapiens), sequence (P19883 whole entry, looked up): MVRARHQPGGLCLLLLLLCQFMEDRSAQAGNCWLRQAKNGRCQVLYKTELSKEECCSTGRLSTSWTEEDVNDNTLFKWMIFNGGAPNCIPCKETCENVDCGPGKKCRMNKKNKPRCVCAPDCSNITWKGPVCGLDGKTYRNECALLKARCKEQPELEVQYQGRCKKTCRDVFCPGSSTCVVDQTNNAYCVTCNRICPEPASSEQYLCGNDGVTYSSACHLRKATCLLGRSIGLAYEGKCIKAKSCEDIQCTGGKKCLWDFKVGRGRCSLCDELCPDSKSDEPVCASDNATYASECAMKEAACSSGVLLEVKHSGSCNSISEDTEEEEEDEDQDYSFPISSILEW

| Structure (SMILES) | composite z-score [1] | composite z-score [2] | composite z-score [3] | composite z-score [4] | composite z-score [5] | composite z-score [6] | z-score [7] | composite z-score (Lefty1) | composite z-score [8] | z-score [9] | composite z-score [10] | z-score [11] | z-score [12] | z-score [13] | z-score [14] | composite z-score [15] | composite z-score [16] | composite z-score (Torsin-1A (Homo sapiens) [17]) | composite z-score (Torsin-1A (Homo sapiens) [18]) | composite z-score [19] |
| --- | --- | --- | --- | --- | --- | --- | --- | --- | --- | --- | --- | --- | --- | --- | --- | --- | --- | --- | --- | --- |
| COC(=O)c1c(CC[C@@H](CO)NC(=O)Nc2ncn[nH]2)oc(C(=O)Cc2ccccc2)c1C(=O)OC | 0.936 | 0.466 | 0.108 | 0.915 | 1.08 | 1.58 | -0.491 | 0.895 | 0.467 | 1.03 (inactive) | -0.0403 | 0.31 (inactive) | 0.152 (inactive) | -0.0106 (inactive) | 0.352 (inactive) | 1.36 | 0.0342 | 1.49 | 0.837 | 1.1 |
| C[n+]1ccc2ccc(O)cc2c1 | 1.81 | -0.495 | 0.132 | -0.399 | 1.37 | 1.68 | -0.924 | 1.54 | -0.37 | 0.591 (inactive) | 0.247 | -0.289 (inactive) | 0.125 (inactive) | 0.389 (inactive) | -0.287 (inactive) | -0.426 | -0.0405 | 2.27 | 1.19 | 1.95 |
| CC(C)(C)OC(=O)CC[C@]1(C(=O)NCC(O)CO)N=C(c2ccc(OCCCO)cc2)O[C@H]1c1ccccc1CN=[N+]=[N-] (stereo not given in full) | 2.31 | 0.705 | -0.0371 | 1.03 | 0.662 | 0.703 | -0.101 | -0.637 | 0.959 | -0.718 (inactive) | 0.921 | 0.168 (inactive) | -1.35 (inactive) | 0.0594 (inactive) | -0.209 (inactive) | 1.63 | 0.496 | 0.399 | 2.06 | -0.535 |
| COC(=O)[C@@]1(Cc2ccc(F)cc2)[C@H]2c3cc(C(=O)N(C)C)n(CCCNc4ccc(C(F)(F)F)cc4Cl)c3C[C@H]2CN1C(=O)c1ccccc1 | 2.17 | 1.24 | 0.903 | 1.01 | 0.543 | -0.123 | 0.284 | 0.0748 | 1.3 | 0.579 (inactive) | 0.72 | -3.53 (inactive) | -0.119 (inactive) | -0.379 (inactive) | 0.607 (inactive) | 1.8 | 0.572 | -0.335 | 0.547 | -0.576 |
| CN(C)CCCCCCNC(=O)[C@@H]1C[C@@H]2C(=O)NCC(=O)N2[C@@H]1c1cccc(OCCO)c1 | 2.96 | 1.28 | 0.446 | 0.232 | 1.34 | 0.826 | 0.295 | 1.36 | -0.0165 | -0.791 (inactive) | 1.21 | 0.105 (inactive) | -0.418 (inactive) | -0.549 (inactive) | -0.832 (inactive) | 0.312 | 0.105 | 1.14 | 2.07 | 1.64 |
| CC(C)[C@H]1COC(=O)N1C(=O)[C@H]1[C@@H](c2ccccc2)N(c2ccccc2)O[C@@H]1C | -0.0372 | 0.706 | 0.201 | 0.635 | 0.562 | 0.57 | 0.78 | 0.593 | 0.127 | 0.132 (inactive) | 0.138 | -0.917 (inactive) | -1.33 (inactive) | 0.493 (inactive) | -0.688 (inactive) | 0.465 | -0.0989 | 0.167 | 0.624 | 0.506 |
| CN1C(=O)C2C(C1=O)C1C=C(c3ccc(CO)cc3)C2C(C2CC2)N1Cc1sc2ccccc2c1Cl (stereo not given) | 3.31 | 1.26 | 1.89 | 0.982 | 0.968 | 1.06 | 2.26 | 0.453 | 1.25 | -1.75 (inactive) | 0.567 | -3.96 (inactive) | 0.277 (inactive) | 2.75 (inactive) | -0.825 (inactive) | 2.1 | 0.432 | 1.08 | 1.57 | 0.25 |
| C=CCNC(=O)[C@H]1[C@@H]2C(=O)O[C@@H](c3ccccc3)[C@@H](c3ccccc3)N2[C@@H](c2ccc(OCCO)cc2)[C@]12C(=O)N(C(=O)OCCOC)c1ccc(C#CC3(O)CCCCCC3)cc12 | 0.632 | 1.21 | 1.32 | 0.888 | 1.36 | 1.58 | 0.208 | 1.47 | 0.777 | -1.86 (inactive) | 0.558 | -2.88 (inactive) | -0.148 (inactive) | 0.761 (inactive) | 0.309 (inactive) | 0.37 | 0.569 | 1.79 | 0.907 | 1.65 |
| C=C(C(=O)CC[C@@H](OC(=O)c1cccnc1)c1ccc(OCCO)cc1)C(C)C | 0.222 | 0.314 | -0.17 | -0.0579 | 1.43 | 1.16 | -0.358 | 1.21 | 0.752 | -3.48 (inactive) | 0.725 | -8.32 (active) | 0.118 (inactive) | 20 (active) | 0.12 (inactive) | -0.136 | -0.128 | 0.0998 | 0.97 | 1.58 |
